For 1 compound, fold shift results are on record in PubChem BioAssay AID743419 (Vanderbilt Specialized Chemistry Center, 2014).

The assay deals with Metabotropic glutamate receptor 5 (Homo sapiens) (UniProt P41594). Kind of assay: off-target activity check on mGlu5 receptor – cell-based, calcium fluorescence, glutamate curve fold shift, selectivity assay for mGlu8/mGlu7 PAM project, profiling panel (AID 743419). To be noted: mGlu5 cells, Fluo-4 calcium, glutamate CRC shift; glutamate EC50 fold shift; at 10 µM; stronger effect = higher value.
Chain of Metabotropic glutamate receptor 5 (Homo sapiens) (P41594 whole entry, looked up): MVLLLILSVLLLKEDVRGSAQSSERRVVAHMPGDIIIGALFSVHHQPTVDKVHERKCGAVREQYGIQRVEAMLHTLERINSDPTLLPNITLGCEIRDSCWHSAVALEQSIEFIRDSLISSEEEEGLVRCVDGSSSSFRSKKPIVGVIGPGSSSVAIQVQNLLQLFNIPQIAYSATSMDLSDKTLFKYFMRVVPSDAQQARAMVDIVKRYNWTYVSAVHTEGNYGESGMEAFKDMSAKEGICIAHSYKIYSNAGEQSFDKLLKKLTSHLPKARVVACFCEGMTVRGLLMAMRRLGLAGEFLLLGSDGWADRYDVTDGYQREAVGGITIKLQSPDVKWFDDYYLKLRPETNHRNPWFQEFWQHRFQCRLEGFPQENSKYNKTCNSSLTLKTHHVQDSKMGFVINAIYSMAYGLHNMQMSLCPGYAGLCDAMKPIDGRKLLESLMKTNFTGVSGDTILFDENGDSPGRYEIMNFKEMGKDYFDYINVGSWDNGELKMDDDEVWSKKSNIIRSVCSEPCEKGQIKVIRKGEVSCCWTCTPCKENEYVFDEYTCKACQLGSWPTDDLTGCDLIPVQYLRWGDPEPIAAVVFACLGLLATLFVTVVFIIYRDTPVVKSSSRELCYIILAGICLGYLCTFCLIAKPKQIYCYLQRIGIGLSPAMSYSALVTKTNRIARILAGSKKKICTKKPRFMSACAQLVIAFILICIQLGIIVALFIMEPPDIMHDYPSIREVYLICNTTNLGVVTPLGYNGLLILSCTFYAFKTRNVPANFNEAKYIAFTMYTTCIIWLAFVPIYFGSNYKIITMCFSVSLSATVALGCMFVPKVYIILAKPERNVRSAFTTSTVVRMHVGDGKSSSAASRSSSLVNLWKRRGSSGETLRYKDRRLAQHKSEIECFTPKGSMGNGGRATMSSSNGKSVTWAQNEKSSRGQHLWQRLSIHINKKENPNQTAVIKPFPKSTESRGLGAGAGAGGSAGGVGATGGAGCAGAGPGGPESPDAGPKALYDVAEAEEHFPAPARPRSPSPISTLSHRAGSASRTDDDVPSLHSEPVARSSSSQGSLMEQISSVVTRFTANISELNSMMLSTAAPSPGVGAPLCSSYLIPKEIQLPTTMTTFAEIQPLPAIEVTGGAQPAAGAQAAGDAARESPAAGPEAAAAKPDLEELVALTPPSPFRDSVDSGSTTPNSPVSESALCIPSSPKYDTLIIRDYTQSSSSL

On to `COC(=O)c1ccc(-n2c(C)cc(C(=O)CSc3ccc(NC(C)=O)cc3)c2C)cc1`, for which the fold shift is 1.45.
